Inconclusive results are not listed. The source made the active and inactive calls. Rule for the calls, unless noted: active = hit-call score of the fitted dose curve at least 0.9, where 1 is the maximum; inactive = score below 0.9.

This is an account of results in PubChem BioAssay (EPA / NIEHS).

A short description of assay [1]: ATG_CRE_CIS: Attagene CIS-FACTORIAL HepG2 Assay for human cAMP Responsive Element (CRE) binding protein 3 (AID 2282926). As to conditions: HepG2 CRE cis-reporter, Attagene multiplexed mRNA; actives raise or lower the signal. A digest of the protocol: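 HepG2 cells transiently transfected with a multiplexed reporter library (CRE-driven unit among them) were dosed for 24 h. Reporter mRNA was quantified by RT-PCR, fluorescent labelling, HpaI digestion and capillary electrophoresis, with bidirectional fitting against DMSO baseline.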

Assay [2] is described as follows: ATG_CMV_CIS: Attagene CIS-FACTORIAL HepG2 Assay for human CMV (Internal Marker) (AID 2282928).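 Note: endpoint acts as a background internal control marker rather than a target.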 The conditions noted are these: HepG2 CMV promoter reporter, transcription factor profiling; actives raise or lower the signal. In outline: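 HepG2 cells transiently transfected with multiple cis-regulated reporter units; 24 h compound exposure. Reporter mRNA quantified by RT-PCR, 6-FAM primer-extension labeling, HpaI digestion and capillary electrophoresis; bidirectional fitting against DMSO baseline.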

The nature of assay [3]: ATG_AP_1_CIS: Attagene CIS-FACTORIAL HepG2 Assay for human Activator Protein 1 (AP-1) (AID 2282931). As to conditions: HepG2 Attagene cis-factorial AP-1 reporter mRNA; actives raise or lower the signal. In outline: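 HepG2, transient cis-reporter transfection; 24 h; readout RT-PCR/CE fluorescence; DMSO baseline, gain and loss fitted.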
Assay [4] in a line: ATG_BRE_CIS: Attagene CIS-FACTORIAL HepG2 Assay for human Bone Morphogenetic Protein (BMP) Response Element (BRE) (AID 2282933). The conditions noted are these: HepG2 BMP response element reporter, Attagene transcription factor profiling; actives raise or lower the signal. A digest of the protocol:
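Multiplexed cis-reporter assay, HepG2, 24 h exposure. mRNA from reporter units quantified via RT-PCR/CE; DMSO baseline; bidirectional curve fit.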

For assay [5], the target named is Hepatocyte nuclear factor 3-beta (Homo sapiens) (UniProt Q9Y261). Put plainly: ATG_FoxA2_CIS: Attagene CIS-FACTORIAL HepG2 Assay for human Forkhead box A2 (FOXA2) (AID 2282942). As to conditions: HepG2 cis-reporter transcription factor activity, 24 h; actives raise or lower the signal. A digest of the protocol:
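24 h dosing of HepG2 bearing cis-reporter constructs; mRNA readout by RT-PCR/CE fluorescence; bidirectional fit, DMSO baseline.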

A short description of assay [6]: ATG_GATA_CIS: Attagene CIS-FACTORIAL HepG2 Assay for human GATA Binding Protein (AID 2282944). As to conditions: HepG2 GATA cis-element reporter, Attagene multiplex mRNA; actives raise or lower the signal. In outline: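 After transfecting HepG2 cells with multiple cis-regulated reporter units, chemicals are dosed for 24 h; isolated RNA undergoes RT-PCR and fluorescent labeling before capillary electrophoresis, with activity expressed against DMSO.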

The target of assay [7] is Hepatocyte nuclear factor 6 (Homo sapiens) (UniProt Q9UBC0). Kind of assay: ATG_HNF6_CIS: Attagene CIS-FACTORIAL HepG2 Assay for human Hepatocyte Nuclear Factor 6 (HNF6) (AID 2282952). The conditions noted are these: HepG2 Attagene cis-factorial HNF6 reporter transcription; actives raise or lower the signal. In outline:
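HepG2 cells transiently transfected with cis-element-driven multiple reporter transcription units, dosed 24 h; reporter mRNA quantified by RT-PCR, FAM primer extension, HpaI digestion and capillary electrophoresis; bidirectional fit versus DMSO baseline.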

Assay [8] can be described thus: ATG_MRE_CIS: Attagene CIS-FACTORIAL HepG2 Assay for human Metal Responsive Element (MRE) (AID 2282954). As to conditions: HepG2 MRE cis-reporter transcription, Attagene multiplex; actives raise or lower the signal. A digest of the protocol: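 HepG2 cells transiently transfected with multiple cis-element reporter units measure endogenous MTF1-driven transcription. After 24 h compound exposure, reporter mRNA is quantified by RT-PCR with 6-FAM labelling, HpaI digestion and capillary electrophoresis; bidirectional fits versus DMSO.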

Assay [9] addresses Paired box protein Pax-6 (Homo sapiens) (UniProt P26367). Kind of assay: ATG_Pax6_CIS: Attagene CIS-FACTORIAL HepG2 Assay for human Paired Box 6 (PAX6) (AID 2282956). The conditions noted are these: HepG2 CIS-FACTORIAL PAX6 reporter transcription, RNA readout; actives raise or lower the signal. In outline:
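HepG2 cells transiently transfected with multiplexed cis-promoter reporter units (endogenous TF activity) were dosed for 24 h. Reporter mRNA was quantified by RT-PCR, 6-FAM labeling, HpaI digestion and capillary electrophoresis; bidirectional fitting versus DMSO baseline.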

A short description of assay [10]: ATG_SREBP_CIS: Attagene CIS-FACTORIAL HepG2 Assay for human Sterol Regulatory Element Binding (SREBP) (AID 2282962). The conditions noted are these: HepG2 Attagene cis-factorial SREBP reporter, mRNA; actives raise or lower the signal. A digest of the protocol: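 HepG2 cells transiently transfected with multiplexed cis-element reporter units report endogenous transcription factor activity. After 24 h of chemical exposure, reporter mRNA was quantified by RT-PCR, 6-FAM labelling, HpaI digestion and capillary electrophoresis; bidirectional fits used DMSO as baseline.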

Assay [11] can be described thus: ATG_VDRE_CIS: Attagene CIS-FACTORIAL HepG2 Assay for human Vitamin D Receptor Element (VDRE) (AID 2282968). As to conditions: HepG2 VDRE cis-reporter transcription, actives raise or lower the signal. In outline: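 HepG2 cells transiently transfected with cis-element reporter units, dosed 24 h; reporter mRNA measured by RT-PCR, 6-FAM labeling, HpaI digestion and capillary electrophoresis. Activity fitted bidirectionally against DMSO baseline.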

Assay [12] can be described thus: ATG_NF_kB_CIS: Attagene CIS-FACTORIAL HepG2 Assay for human Nuclear Factor Kappa B (NF-kB) (AID 2282991). The conditions noted are these: HepG2 Attagene cis-factorial NF-kB reporter mRNA; actives raise or lower the signal. In outline:
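Fluorescence of labelled RT-PCR products separated by capillary electrophoresis gives reporter mRNA levels from transfected HepG2 cells exposed 24 h; values are fitted in both directions relative to DMSO.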

The nature of assay [13]: ATG_NRF2_ARE_CIS: Attagene CIS-FACTORIAL HepG2 Assay for human Nuclear Factor Erythroid 2 Related Factor 2 (NFR2) response to Antioxidant Response Elements (ARE) (AID 2282992). The conditions noted are these: HepG2 Attagene ARE/NRF2 reporter, transcription factor activity; actives raise or lower the signal. A digest of the protocol: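 HepG2 cells transiently transfected with multiplexed cis-regulated reporter transcription units measure endogenous transcription factor activity. Reporter mRNA at 24 h is quantified by RT-PCR, fluorescent labelling and capillary electrophoresis, with bidirectional fitting relative to DMSO.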

For assay [14], the target named is Cellular tumor antigen p53 (Homo sapiens) (UniProt P04637). Put plainly: ATG_p53_CIS: Attagene CIS-FACTORIAL HepG2 Assay for human p53 Transcription Factor (AID 2282994). The conditions noted are these: HepG2 p53 cis-element reporter, Attagene mRNA; actives raise or lower the signal. In outline:
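HepG2 cells transiently transfected with multiplexed cis-regulated reporter transcription units read endogenous TF activity. After 24 h compound exposure, reporter mRNA was quantified by RT-PCR, fluorescent labelling, HpaI digestion and capillary electrophoresis; bidirectional fits versus DMSO baseline.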

Assay [15] in a line: ATG_XTT_Cytotoxicity: Cytotoxicity Assessment in the Attagene TRANS-FACTORIAL HepG2 Assay (AID 2283584; active = hit-call score of the fitted dose curve at least 0.9, where 1 is the maximum). In outline:
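HepG2 human liver cells, transiently transfected with multiple GAL4-UAS reporter units, were dosed and read at 24 h by XTT as cell number. Loss of signal was fitted relative to DMSO negative control baseline.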

For assay [16], the target named is Aryl hydrocarbon receptor (Homo sapiens) (UniProt P35869). Put plainly: ATG_Ahr_CIS: Attagene CIS-FACTORIAL HepG2 Assay for human Aryl Hydrocarbon Receptor (Ahr) (AID 2282930). As to conditions: HepG2 AhR cis-factorial reporter transcription; actives raise or lower the signal. In outline: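 HepG2 cells transiently transfected with cis-element-driven multiplexed reporter transcription units; endogenous transcription factor activity measured as reporter mRNA 24 h after dosing. RT-PCR, 6-FAM labelling, HpaI digestion, capillary electrophoresis; bidirectional fitting versus DMSO baseline.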
Sequence of Aryl hydrocarbon receptor (Homo sapiens) (P35869 whole entry, looked up): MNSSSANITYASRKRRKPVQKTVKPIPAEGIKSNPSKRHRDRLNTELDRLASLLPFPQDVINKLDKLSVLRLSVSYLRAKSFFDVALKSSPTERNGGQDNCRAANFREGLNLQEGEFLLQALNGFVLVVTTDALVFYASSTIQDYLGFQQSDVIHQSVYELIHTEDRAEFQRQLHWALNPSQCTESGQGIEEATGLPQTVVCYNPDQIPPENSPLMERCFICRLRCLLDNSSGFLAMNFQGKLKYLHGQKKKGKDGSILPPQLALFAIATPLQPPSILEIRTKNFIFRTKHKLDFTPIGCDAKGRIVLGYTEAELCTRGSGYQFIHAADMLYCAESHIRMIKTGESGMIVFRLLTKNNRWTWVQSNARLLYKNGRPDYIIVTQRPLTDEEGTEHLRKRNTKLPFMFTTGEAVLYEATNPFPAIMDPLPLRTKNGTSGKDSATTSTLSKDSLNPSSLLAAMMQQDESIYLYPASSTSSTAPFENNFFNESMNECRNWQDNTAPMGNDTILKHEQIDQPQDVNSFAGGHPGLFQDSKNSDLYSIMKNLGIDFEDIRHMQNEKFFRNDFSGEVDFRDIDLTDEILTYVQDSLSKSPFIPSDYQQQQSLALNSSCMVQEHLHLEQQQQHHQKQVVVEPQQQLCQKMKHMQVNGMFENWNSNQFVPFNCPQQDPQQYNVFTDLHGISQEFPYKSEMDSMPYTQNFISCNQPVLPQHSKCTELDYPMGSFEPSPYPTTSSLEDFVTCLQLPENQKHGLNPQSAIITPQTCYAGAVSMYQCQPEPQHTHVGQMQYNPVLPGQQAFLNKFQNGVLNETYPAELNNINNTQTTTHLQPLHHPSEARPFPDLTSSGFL

A short description of assay [17]: ATG_FoxO_CIS: Attagene CIS-FACTORIAL HepG2 Assay for human Forkhead box O (FoxO) (AID 2282943). As to conditions: HepG2 Attagene cis-reporter, FoxO element, mRNA; actives raise or lower the signal. In outline: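 HepG2 cells transiently transfected with cis-promoter-driven multiple reporter transcription units; 24 h after chemical dosing, reporter mRNA quantified by RT-PCR, fluorescent primer extension, HpaI digestion and capillary electrophoresis. Bidirectional fitting versus DMSO baseline.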

For assay [18], the target named is Hypoxia-inducible factor 1-alpha (Homo sapiens) (UniProt Q16665). Put plainly: ATG_HIF1a_CIS: Attagene CIS-FACTORIAL HepG2 Assay for human Hypoxia Inducible Factor 1 (HIF1A) (AID 2282951). The conditions noted are these: HepG2 Attagene cis-factorial HIF1a reporter transcription; actives raise or lower the signal. A digest of the protocol: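 After 24 h chemical exposure of reporter-transfected HepG2 cells, reporter cDNA was PCR-amplified, labelled by 6-FAM primer extension (2 min 95 C, 20 s 68 C, 10 min 72 C), HpaI-cut (2 h, 37 C) and analysed by CE.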
Sequence of Hypoxia-inducible factor 1-alpha (Homo sapiens) (Q16665 whole entry, looked up): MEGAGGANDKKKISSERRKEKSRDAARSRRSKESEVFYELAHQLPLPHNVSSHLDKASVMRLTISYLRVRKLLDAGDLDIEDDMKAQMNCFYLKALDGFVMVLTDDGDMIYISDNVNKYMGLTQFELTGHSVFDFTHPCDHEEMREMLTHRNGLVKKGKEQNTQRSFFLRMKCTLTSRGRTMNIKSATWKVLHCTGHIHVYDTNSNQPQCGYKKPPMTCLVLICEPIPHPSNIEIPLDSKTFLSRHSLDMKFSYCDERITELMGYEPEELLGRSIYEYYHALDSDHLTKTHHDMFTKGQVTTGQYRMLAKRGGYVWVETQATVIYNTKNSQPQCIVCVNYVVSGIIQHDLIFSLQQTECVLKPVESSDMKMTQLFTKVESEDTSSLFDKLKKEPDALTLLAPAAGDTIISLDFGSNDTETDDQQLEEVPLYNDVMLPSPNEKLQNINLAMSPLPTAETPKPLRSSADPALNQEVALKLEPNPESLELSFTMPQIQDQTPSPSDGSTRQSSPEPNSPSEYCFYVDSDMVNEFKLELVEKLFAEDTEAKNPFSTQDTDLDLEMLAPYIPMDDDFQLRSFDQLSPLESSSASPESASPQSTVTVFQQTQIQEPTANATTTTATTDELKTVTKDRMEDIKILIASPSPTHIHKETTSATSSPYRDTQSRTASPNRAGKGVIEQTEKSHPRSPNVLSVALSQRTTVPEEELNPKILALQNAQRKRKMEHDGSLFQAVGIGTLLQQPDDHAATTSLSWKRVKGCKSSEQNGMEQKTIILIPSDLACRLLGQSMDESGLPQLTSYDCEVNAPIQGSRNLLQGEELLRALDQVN

Assay [19] has as its target Heat shock factor protein 1 (Homo sapiens) (UniProt Q00613). Kind of assay: ATG_HSE_CIS: Attagene CIS-FACTORIAL HepG2 Assay for human Heat Shock Transcription Factor 1 (HSE) (AID 2282953). The conditions noted are these: HepG2 HSE cis-reporter, Attagene RNA transcription; actives raise or lower the signal. A digest of the protocol:
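Endogenous transcription factor activity captured via cis-promoter reporter units transfected into HepG2; treatment lasted 24 h. Fluorescence intensity of reporter fragments analysed with bidirectional curve fitting, DMSO baseline.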

A short description of assay [20]: ATG_Ets_CIS: Attagene CIS-FACTORIAL HepG2 Assay for human Erythroblast Transformation Specific (ETS) (AID 2282941). The conditions noted are these: HepG2 ETS cis-reporter transcription, actives raise or lower the signal. A digest of the protocol: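 HepG2 cells transiently transfected with cis-promoter reporter transcription units were dosed for 24 h; reporter mRNA was measured by RT-PCR, 6-FAM primer extension, HpaI digestion and capillary electrophoresis, with bidirectional fitting against DMSO baseline.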

Sequence of Cellular tumor antigen p53 (Homo sapiens) (P04637 whole entry, looked up): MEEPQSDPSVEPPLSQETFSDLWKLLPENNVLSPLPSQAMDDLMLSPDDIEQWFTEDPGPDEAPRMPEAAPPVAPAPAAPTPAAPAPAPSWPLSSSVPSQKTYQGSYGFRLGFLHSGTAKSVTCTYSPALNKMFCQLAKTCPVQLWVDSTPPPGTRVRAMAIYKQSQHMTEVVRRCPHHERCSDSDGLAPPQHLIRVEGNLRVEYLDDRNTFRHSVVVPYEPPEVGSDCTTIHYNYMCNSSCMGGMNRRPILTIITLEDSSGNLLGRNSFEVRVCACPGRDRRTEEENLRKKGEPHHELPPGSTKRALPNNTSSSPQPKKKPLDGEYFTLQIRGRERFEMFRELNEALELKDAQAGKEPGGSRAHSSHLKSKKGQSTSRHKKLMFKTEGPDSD
Sequence of Hepatocyte nuclear factor 3-beta (Homo sapiens) (Q9Y261 whole entry, looked up): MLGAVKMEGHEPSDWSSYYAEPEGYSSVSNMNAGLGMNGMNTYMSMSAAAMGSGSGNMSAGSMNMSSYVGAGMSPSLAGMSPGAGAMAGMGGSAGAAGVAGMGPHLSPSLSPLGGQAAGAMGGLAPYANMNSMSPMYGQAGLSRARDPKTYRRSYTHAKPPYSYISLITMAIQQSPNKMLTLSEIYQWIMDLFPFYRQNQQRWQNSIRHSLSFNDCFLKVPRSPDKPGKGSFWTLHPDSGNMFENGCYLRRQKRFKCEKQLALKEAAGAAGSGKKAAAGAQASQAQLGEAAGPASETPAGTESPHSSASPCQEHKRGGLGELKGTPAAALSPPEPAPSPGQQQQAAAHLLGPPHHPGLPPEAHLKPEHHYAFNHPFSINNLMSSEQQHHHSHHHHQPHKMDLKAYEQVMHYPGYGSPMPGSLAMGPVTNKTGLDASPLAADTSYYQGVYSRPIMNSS
Sequence of Hepatocyte nuclear factor 6 (Homo sapiens) (Q9UBC0 whole entry, looked up): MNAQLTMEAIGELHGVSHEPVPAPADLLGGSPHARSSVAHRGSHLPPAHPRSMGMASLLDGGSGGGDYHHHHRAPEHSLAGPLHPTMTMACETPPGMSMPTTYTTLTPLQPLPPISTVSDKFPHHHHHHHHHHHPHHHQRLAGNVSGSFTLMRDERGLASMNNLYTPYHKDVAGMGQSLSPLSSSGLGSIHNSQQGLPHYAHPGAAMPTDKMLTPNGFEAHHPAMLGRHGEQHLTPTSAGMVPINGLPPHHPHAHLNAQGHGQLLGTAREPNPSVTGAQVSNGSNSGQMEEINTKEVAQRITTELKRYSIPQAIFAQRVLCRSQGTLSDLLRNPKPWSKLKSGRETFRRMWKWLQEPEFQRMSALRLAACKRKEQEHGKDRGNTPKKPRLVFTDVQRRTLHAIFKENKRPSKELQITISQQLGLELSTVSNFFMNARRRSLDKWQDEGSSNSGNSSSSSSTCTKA
Sequence of Heat shock factor protein 1 (Homo sapiens) (Q00613 whole entry, looked up, the tested form may be a part): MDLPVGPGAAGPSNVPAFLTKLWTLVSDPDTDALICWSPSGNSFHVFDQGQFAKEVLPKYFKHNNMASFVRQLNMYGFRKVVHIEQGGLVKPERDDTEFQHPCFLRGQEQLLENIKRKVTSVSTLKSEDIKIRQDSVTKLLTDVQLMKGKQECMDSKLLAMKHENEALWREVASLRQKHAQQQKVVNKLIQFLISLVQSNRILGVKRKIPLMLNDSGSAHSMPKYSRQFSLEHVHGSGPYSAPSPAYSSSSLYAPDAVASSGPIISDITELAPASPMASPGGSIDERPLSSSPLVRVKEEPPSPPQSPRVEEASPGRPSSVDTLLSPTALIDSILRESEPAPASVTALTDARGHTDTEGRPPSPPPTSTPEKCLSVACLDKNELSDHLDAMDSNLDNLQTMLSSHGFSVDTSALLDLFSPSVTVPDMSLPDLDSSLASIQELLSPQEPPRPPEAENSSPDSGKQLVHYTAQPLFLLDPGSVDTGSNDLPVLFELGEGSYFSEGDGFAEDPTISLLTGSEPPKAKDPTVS
Sequence of Paired box protein Pax-6 (Homo sapiens) (P26367 whole entry, looked up): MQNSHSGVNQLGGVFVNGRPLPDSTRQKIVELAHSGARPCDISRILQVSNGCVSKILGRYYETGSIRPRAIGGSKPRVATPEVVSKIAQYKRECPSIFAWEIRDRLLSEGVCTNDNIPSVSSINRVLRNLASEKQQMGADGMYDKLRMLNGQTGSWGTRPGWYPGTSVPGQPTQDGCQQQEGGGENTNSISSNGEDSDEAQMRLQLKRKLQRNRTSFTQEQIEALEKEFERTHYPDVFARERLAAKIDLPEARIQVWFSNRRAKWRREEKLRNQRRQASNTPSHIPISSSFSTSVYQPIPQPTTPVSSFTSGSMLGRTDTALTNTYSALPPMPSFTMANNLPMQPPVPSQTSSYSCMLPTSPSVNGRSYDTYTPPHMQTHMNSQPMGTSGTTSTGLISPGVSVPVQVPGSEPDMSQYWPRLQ

Take `[N-]=[N+]=CC(=O)OC[C@H](N)C(=O)O`: the call in assay [1], in [2], in assay [3], in assay [4], in assay [5] and in assay [6] was inactive. For the same molecule, the molecule was called inactive in assay [7], in assay [8], in [9], in assay [10], in [11] and in assay [12]. In addition, the molecule was classed as inactive in assay [13], in [14] and in assay [15].
Take `Nc1ccccc1C(=O)OCCc1ccccc1`: the result in [1], in [2], in [3], in assay [17], in assay [6] and in [7] was inactive. Also, the molecule was classed as inactive in assay [19], in [10], in [12], in [14] and in [15]. For the same molecule, the AC50 in assay [16] was 10 µM (active); in assay [18] it was 31.9 µM (active); in assay [8] it was 33.4 µM (active); in [11], 22.3 µM (active); in [13] it was 13.1 µM (active).
As to `CCOC(=O)C1OC1(C)c1ccccc1` (stereo unspecified), the call in [1], in assay [2], in assay [16], in [20], in [5] and in assay [17] was inactive. For the same molecule, the molecule was called inactive in [6], in assay [18], in [7], in [19], in assay [8] and in assay [10]. In addition, the outcome in assay [13], in [14] and in [15] was inactive.
Take `[CH3][Sn]([CH3])([Cl])[Cl]`: the result in assay [1], in assay [2], in assay [16], in assay [4], in [20] and in assay [5] was inactive. Also, the molecule was called inactive in assay [17], in assay [6], in assay [18], in assay [7], in assay [10] and in assay [11]. The molecule was classed as inactive in assay [12]. For the same molecule, the AC50 in assay [19] was 114 µM (active); in assay [13] it was 63.8 µM (active).
